Source: PubChem BioAssay (National Center for Advancing Translational Sciences (NCATS))
ClpP mod = qHTS Assay for Activators of ClpP | purified B. subtilis ClpP, FRET peptide cleavage, 20 min | Potency, µM (top dose mostly 57.5 µM), inactives show at the highest dose activity change, negative = active | 340,000 compounds, 1.9% hits | ATP-dependent Clp protease proteolytic subunit (Bacillus subtilis (strain 168)), P80244 | AID 651965, 2013; active = well fitted falling curve with a large enough effect; inconclusive = small, poorly fitted or top-dose-only effect; inactive = no such curve, though single readings can be large or run the other way; also: the source files actives as falling curves though it sought activators and does not explain the sign; nearly all actives have a fitted effect of over 65% in size
Target sequence (P80244 whole entry, looked up): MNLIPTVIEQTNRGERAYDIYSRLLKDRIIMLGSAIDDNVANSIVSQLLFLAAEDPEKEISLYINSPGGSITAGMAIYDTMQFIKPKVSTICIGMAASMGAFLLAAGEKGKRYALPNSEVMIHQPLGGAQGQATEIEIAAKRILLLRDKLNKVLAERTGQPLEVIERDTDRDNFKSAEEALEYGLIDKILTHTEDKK
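Purified B. subtilis ClpP, 10 microg/mL final in Tris/HCl pH8 with KCl, BSA, glycerol and Tween-20, cleaved an Abz/nitrotyrosine-quenched decapeptide. Fluorescence (ex 320, em 430) was read at 0 and 20 min at room temperature. Delta was normalized to 5.8 microM ADEP and DMSO/no-enzyme controls.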
GLP-1R inv ag = inverse agonists of human GLP-1 receptor; 410,000 compounds, 1.6% hits; HEK293 GLP-1R CRE-luciferase, luminescence, 24 h; GLP-1R form is constitutively active; Potency, µM (highest dose often 38.3 µM), for the others: top-dose activity change, negative = inhibition, usual class: inhibitors; P43220; AID 624417; also: % is scaled to controls: 0 for no effect and ±100 for the full control effect; nearly all actives have a fitted effect of over 55% in size
Target sequence (P43220 whole entry, looked up): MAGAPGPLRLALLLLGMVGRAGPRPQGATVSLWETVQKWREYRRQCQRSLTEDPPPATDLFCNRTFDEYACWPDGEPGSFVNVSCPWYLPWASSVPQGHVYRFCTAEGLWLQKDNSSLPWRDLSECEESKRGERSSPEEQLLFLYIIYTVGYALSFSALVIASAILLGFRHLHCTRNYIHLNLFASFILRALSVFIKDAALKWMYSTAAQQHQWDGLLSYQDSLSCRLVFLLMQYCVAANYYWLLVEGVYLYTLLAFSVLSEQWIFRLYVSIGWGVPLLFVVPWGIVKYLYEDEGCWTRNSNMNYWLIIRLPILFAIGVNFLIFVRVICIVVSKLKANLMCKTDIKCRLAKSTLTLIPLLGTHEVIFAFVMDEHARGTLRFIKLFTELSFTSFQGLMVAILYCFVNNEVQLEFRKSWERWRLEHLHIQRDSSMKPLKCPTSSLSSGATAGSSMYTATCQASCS
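Inverse agonism was detected as reduced cAMP-driven luciferase luminescence after 24 h compound treatment. The cells were HEK293 clones expressing constitutively active human GLP-1R with the reporter. Reporter-only and GPR119 cell lines served as counterscreen controls.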
HEK293 tox = cytotoxicity in counter-screen for GLP-1R inverse agonists | HEK293 cAMP-luciferase reporter cells, luminescence, 24 h | Potency, µM (titrated, usually from 38.3 µM), for inactives: top-dose activity change, negative = inhibition, hits mostly inhibitors | 410,000 compounds, 0.13% hits | AID 624418;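 also: loss of luciferase light is scored as toxicity; % is scaled to controls: 0 for no effect and ±100 for the full control effect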
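Compound-treated cells are incubated 24 hr at 37 deg C under 5% CO2 after a 12 hour attachment period, then luciferase detection reagent is added and luminescence is measured following 12 min at room temperature; lowered signal indicates toxicity.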
GLP-1R agonist = GLP-1 receptor (human) agonism | Potency, µM (top dose mostly 45.6 µM), for inactives: at the top dose activation, usual class: activators | HEK293 GLP-1R CRE-luciferase, luminescence, 4-6 h; cells express a hypersensitive GLP-1R form | P43220 | AID 624172 | 380,000 compounds, 0.007% hits; also: % of control where 0% means no effect
* hit, by the source's call; ? = inconclusive; / = no result given; [ ] = another dose, or the depositor's remark. Compounds with a hit are over-represented: about 3.2% of the library has one in this group of screens. Unless noted, calls follow the shape of the dose curve; as a rule, active = well fitted curve in the direction sought with a large enough effect; inconclusive = small, poorly fitted or top-dose-only effect, or another doubt; inactive = no such curve, though single readings can be large; an effect the other way counts as inactive or inconclusive. Potency is read from the fitted curve at half-maximal effect.

SMILES | ClpP mod | GLP-1R inv ag | HEK293 tox | GLP-1R agonist
Brc1ccccc1OCCOc1cccc2cccnc12 | -18% | -1% | -7% | 6%
Cc1cc(NCCN2CCOCC2)n2c(nc3ccccc32)c1C#N | 3.5µM* | -2% | 3% | -5%
CCC(=O)NC(c1ccc(OC)cc1)c1c(O)ccc2ccccc12 (centres undefined) | 4% | 3.5µM* | -28% | -5%
O=C(CSc1cccc[n+]1[O-])Nc1ccccc1Oc1ccccc1 | / | ? | 0.79µM* | 3%
O=C(CCC(=O)N1Cc2ccccc2Oc2ncccc21)NCc1cccc(Cl)c1 | 0% | -2% | 1% | /
COc1ccc(CNC(=O)CN(c2ccc(C(C)C)cc2)S(=O)(=O)c2c(C)nn(C)c2C)cc1 | 4% | 7% | 9% | /
Cc1c(C(=O)NCc2ccoc2)oc2ccc3c(c12)C(=O)CC(C)(C)O3 | 28µM* | -10% | 20% | 22%
O=C(Cc1ccc(F)cc1)Nc1nc(-c2ccc(F)cc2)cs1 | / | -31% | -5% | 6%
CCOC(=O)N1CCN(C(=O)c2ccc3c(=O)n(Cc4ccc(Cl)cc4)c(=S)[nH]c3c2)CC1 | -1% | 2µM* | -17% | 1%
COC(=O)c1cc(NS(=O)(=O)c2ccc(NCc3cccnc3)c([N+](=O)[O-])c2)cc(C(=O)OC)c1 | 28µM* | 10% | 11% | 0%
CC(C)n1cc(/C=C2\NC(=O)N(c3cccc(Cl)c3)C2=O)c2ccccc21 | -4% | 4µM* | -15% | -15%
COC1CC2CCC(C)[C@](O)(O2)C(=O)C(=O)N2CCCCC2C(=O)OC(C(C)CC2CCC(O)C(OC)C2)CC(=O)C(C)/C=C(/C)C(O)C(OC)C(=O)C(C)CC(C)C=CC=C/C=C\1C (some centres undefined) | / | / | / | 1%
CN(CC(=O)Nc1ccc(F)cc1Cl)Cc1cccs1 | / | ? | 3% | 26%
Cc1c(C(=O)C(=O)N2CCN(C)CC2)c2ccccc2n1C | 13µM* | -6%[0.307 µM] | -5%[0.307 µM] | -3%
CC1=C(C(=O)OC2CCCCC2)C(c2ccccc2)NC(=O)N1 (centres undefined) | 2.8µM* | ? | ? | 3%
O=C(NCc1cccs1)c1ccc2c(c1)sc1nc(-c3ccccc3)cn12 | 4% | -5% | -2% | /
COc1ccccc1NC(=O)CSc1nnc(C2CCCCC2)n1-c1ccccc1 | / | 3.2µM* | -11% | 14%
COc1ccc(C2=NN(S(C)(=O)=O)C(c3cn(-c4ccccc4)nc3-c3cccs3)C2)cc1 (centres undefined) | 14µM* | 7% | 2% | /
COC(=O)c1ccc(-c2ccco2)n1Cc1ccccc1Cl | 28µM* | -23% | -2% | -1%
Cc1ccc(C2=CC(c3ccc(Cl)cc3)n3nc(-c4ccc(C)cc4)nc3N2)cc1 (centres undefined) | -12% | 2.2µM* | 35% | /
CCOc1ccc(NC(=O)Cn2cc(C(=O)c3ccc(F)cc3)c(=O)c3cc4c(cc32)OCCO4)cc1 | -2% | 1% | 1% | 0%
COc1ccc(N2CCN(C(=O)NCc3noc4ccccc34)CC2)cc1 | 0% | 2% | -8% | /
CCCCNCCCOc1cccc(Cl)c1Cl | -3% | 7.9µM* | ? | -1%
O=C(OC[C@@H]1CCCN2CCCC[C@H]12)c1cc2ccccc2oc1=O | 25µM* | 3% | 0% | 1%
CCCCOc1ccc(CNC(=O)c2cnc3sc(N4CCOCC4)nn3c2=O)cc1 | ? | 5% | 6% | /
SMILES | ClpP mod | GLP-1R inv ag | HEK293 tox | GLP-1R agonist
O=C(CSc1ncc2c(n1)-c1cc(Cl)ccc1N(Cc1ccccc1)S2(=O)=O)NCCc1ccccc1 | -27% | -9% | 6% | /
Nc1ncnc2oc(-c3ccoc3)c(-c3ccco3)c12 | 4% | / | / | /
Cc1cccn2c(N)c(-c3ccccc3)nc12 | 16µM* | 3% | 1% | 1%
CCOc1ccc(Nc2nn(-c3ccc(OC(F)(F)F)cc3)nc2C(C)=O)cc1 | 3% | -3% | -6% | /
CC1CN(C(=O)/C=C/c2ccc3c(c2)OCO3)CC(C)O1 (centres undefined) | 28µM* | 0% | 7% | 9%
CCOc1ccc(S(=O)(=O)N2CCCCC2)cc1NC(=O)C1CCC1 | 14µM* | 4% | 4% | -2%
CN(C(=O)COC(=O)c1ccccc1NCCO)C1CCS(=O)(=O)C1 (centres undefined) | 20µM* | 10% | -1% | -1%
C=Cc1ccc(Cn2c(C(=O)O)c(CNCc3ccc(F)cc3)c3ccc(C)cc32)cc1 | -24% | ? | ? | /
COc1cccc(NC(=O)c2ccc3nc(Cc4ccccc4)oc3c2)c1 | -8% | 10µM* | ? | /
Cc1nc(SCC(=O)Nc2ccc(C)c(Cl)c2)cc(-c2ccccc2)n1 | 1% | 0% | -8% | /
COc1cc(NC(=O)CN2C(=O)C(c3ccc(C)cc3)=NC23CCCCC3)cc(OC)c1 | 0% | 10µM* | -16% | /
Cc1ccc(-c2nc3cc(C)ccc3o2)cc1 | 32µM* | -2% | -8% | -8%
COc1ccc(S(=O)(=O)N2CCCCC2)cc1NC(=O)Cc1cccc(C(F)(F)F)c1 | -2% | -3% | -11% | -8%
O=S1(=O)NC2CCCCCN2c2ccc(F)cc21 (centres undefined) | 28µM* | -18% | -3% | 7%
CCCCNC(=O)CCC(=O)Nc1ccc2nc(N3CCCCC3)cc(C)c2c1 | 3% | ? | 14% | 14%
Cc1ccc(CNC(=O)Cn2c(-c3cccs3)cc3cc(Cl)ccc32)cc1 | ? | 9% | 1% | /
COc1ccc(CNC(=O)c2ccc(-c3nc(CSc4ccccc4)c(C)o3)cc2)cc1 | 5% | 20% | 1% | /
COc1cc2c(cc1O)CC[C@@H]1[C@@H]2CC[C@]2(C)[C@@H](O)CC[C@@H]12 | 1% | 11µM* | -28% | -1%
NC(=S)N=Nc1c(O)n(CC(=O)Nc2ccccc2)c2ccccc12 | 2% | -6% | ? | -4%
Cc1cc(C)cc(N2CCn3c2nc2c3c(=O)n(CCc3ccccc3)c(=O)n2C)c1 | ? | 10% | -10% | /
O=C1NCC(c2ccccc2)C1C(=O)N/N=C\c1ccc(-c2ccc(Cl)c(Cl)c2)o1 (centres undefined) | -21% | 10µM* | ? | -5%
COc1ccc(-c2cc3nc(N)cc(=O)n3[nH]2)cc1 | 4% | 1% | -2% | 9%
Cn1c2ccccc2c2ncn(CCN3CCOCC3)c(=O)c21 | 32µM* | 17% | -2% | 4%
Cc1ccc(C(=O)[C@H](C)CN2CCCCC2)cc1 | / | / | / | -6%
COc1ccc2[nH]c3c(c2c1)CCN1C(=O)C(CC(=O)NCCC2=CCCCC2)C[C@H](C(=O)N(C(C)C)C(C)C)[C@@]31C (some centres undefined) | 0% | 10µM* | ? | -2%
CCC(c1nnnn1Cc1ccc(F)cc1)N(CCCO)Cc1cc2cc3c(cc2[nH]c1=O)OCO3 (centres undefined) | 32µM* | -6% | 6% | 17%
COc1ccc(OCc2ccc(-c3nc(C#N)c(NCc4ccc(F)cc4)o3)o2)cc1 | 32µM* | ? | -8% | /
